Experimental findings from the supplement of paper PMC7366291 are described below.

Counter-ions that a name gives are not always drawn. ± gives the standard deviation or the standard deviation of the averaged measurements.

Common to all, as to settings: 25 µM; exposure: 24-48 hpf
Experiment [1] has as its system Danio rerio Tg(wt1b:EGFP) embryo, pronephros. The experiment in a line: glomerular separation, fold change vs DMSO control; higher = glomeruli further apart (abnormal). The method in brief:
(§1)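 Every feature is expressed as a fold change relative to the averaged DMSO-treated embryos of the same day. The exposure ran from 24 to 48 hpf at 28.5°C, with dechorionated Tg(wt1b:EGFP) zebrafish embryos in HEPES-buffered E3 containing 0.003% PTU, 0.5% DMSO and 25 μM compound. Dorsal pronephros images taken in agarose-filled 96-well plates were reduced to maximum projections, on which 16 reference points were set by hand in Fiji for a macro to compute distances and angles. Values more than 2 SD from the feature mean were not used.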

Experiment [2] has the same test system. The experiment in a line: glomerular width (mean of left and right), fold change vs DMSO control; higher = wider glomerulus. The gist of the method:
as §1

The test system is the same in experiment [3]. The experiment in a line: fraction of imaged embryos annotated as normal kidney; higher = less nephrotoxic; extreme values may be limits of the assay. The gist of the method: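 Dechorionated Tg(wt1b:EGFP) zebrafish embryos were exposed in 12-well plates to 25 μM compound in 0.5% DMSO, 5 mM HEPES-buffered E3 with 0.003% PTU, from 24 to 48 hpf at 28.5°C. Tricaine-anaesthetised larvae were oriented dorsally in agarose-filled 96-well plates, and pronephroi were imaged by widefield fluorescence (470 nm, 10 z-slices). Each embryo was manually annotated from maximum projections. The read-out is the fraction of embryos per treatment assigned to the normal-kidney category.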

The test system is the same in experiment [4]. In words: pronephric angle neck segment to proximal convoluted tubule (mean of left and right), fold change vs DMSO control; higher = larger pronephric angle. The method in brief: as §1

In turn, `NC[C@@H]1O[C@H](O[C@H]2[C@@H](O)[C@H](O[C@@H]3[C@@H](O)[C@H](N)C[C@H](N)[C@H]3O[C@H]3O[C@H](CO)[C@@H](O)[C@H](O)[C@H]3N)O[C@@H]2CO)[C@H](N)[C@@H](O)[C@@H]1O` [Paromomycin sulfate] had a glomerular separation in experiment [1] of 0.691 ± 0.18. This compound also displayed a glomerular width in experiment [2] of 1.07 ± 0.0023. In addition, the “fraction of imaged embryos annotated as normal kidney” value (“fraction of imaged embryos annotated” below) in experiment [3] came out at 0.75. Besides, the “pronephric angle neck segment” value in experiment [4] was determined as 0.99 ± 0.051.

`COc1ccc2[nH]c([S+]([O-])Cc3ncc(C)c(OC)c3C)nc2c1` (stereo not drawn) [Omeprazole]: in experiment [1], the glomerular separation was determined as 1.15 ± 0.38. For the same compound, the glomerular width in experiment [2] came out at 0.935 ± 0.073. In addition, the “fraction of imaged embryos annotated” value in experiment [3] turned out to be 0.667. For the same compound, in experiment [4], the “pronephric angle neck segment” value worked out at 1.1759 ± 0.00043.

For `Cn1nnc2c(C(N)=O)ncn2c1=O` [Temozolomide], the glomerular separation in experiment [1] amounted to 0.665 ± 0.25. Also, the glomerular width in experiment [2] turned out to be 1 ± 0.046. Further, the “fraction of imaged embryos annotated” value in experiment [3] came out at 0.917. Besides, the “pronephric angle neck segment” value in experiment [4] was 0.9479 ± 0.0066.

With `C[C@H]1c2cccc(O)c2C(=O)C2=C(O)[C@]3(O)C(=O)C(C(N)=O)=C(O)[C@@H](N(C)C)[C@@H]3[C@@H](O)[C@@H]21` [Doxycycline hydrochloride], the glomerular separation in experiment [1] turned out to be 1.09 ± 0.26. In experiment [2], this compound showed a glomerular width of 1.02 ± 0.055. The “fraction of imaged embryos annotated” value in experiment [3] was 0.833. Moreover, in experiment [4], the “pronephric angle neck segment” value was 1.034 ± 0.01.

Take `CC(C)(C)NC[C@H](O)COc1nsnc1N1CCOCC1` [Timolol maleate salt]: the glomerular separation in experiment [1] was found to be 0.812 ± 0.37. The glomerular width in experiment [2] turned out to be 0.9995 ± 0.0057. In addition, the “fraction of imaged embryos annotated” value in experiment [3] is 0.833. The “pronephric angle neck segment” value in experiment [4] was 0.9989 ± 0.0023.

With `CN(C)[C@@H]1C(O)=C(C(=O)NCNCCCC[C@H](N)C(=O)O)C(=O)[C@@]2(O)C(O)=C3C(=O)c4c(O)cccc4[C@@](C)(O)[C@H]3C[C@@H]12` [Lymecycline], the glomerular separation in experiment [1] is 1.2 ± 0.48. For the same compound, the glomerular width in experiment [2] worked out at 0.916 ± 0.014. Besides, the “fraction of imaged embryos annotated” value in experiment [3] came to 1. The “pronephric angle neck segment” value in experiment [4] worked out at 0.97 ± 0.023.

Turning to `CN(C)[C@@H]1C(O)=C(C(N)=O)C(=O)[C@@]2(O)C(O)=C3C(=O)c4c(O)ccc(Cl)c4[C@@](C)(O)[C@H]3C[C@@H]12` [Chlortetracycline hydrochloride], in experiment [1], the glomerular separation amounted to 1.18 ± 0.35. Besides, the glomerular width in experiment [2] was determined as 1.04 ± 0.012. Further, in experiment [3], the “fraction of imaged embryos annotated” value came to 0.583. The “pronephric angle neck segment” value in experiment [4] came to 0.9692 ± 0.0065.
